This is a sample that favours compounds with a hit; in the whole collection about 19% have one here.
HepG2 viability = counter-screen for TGF-b inhibitors: cytotoxicity in HepG2 cells; HepG2 CAGA-GFP viability, ATP luminescence, 18 h; Potency, µM (highest dose often 46.1 µM), for inactives: at the highest dose activity change, negative = cytotoxicity, actives largely listed as cytotoxic; 0.76% of 410,000 active; AID 588856; further: potency means the concentration at half of the fitted maximal effect
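CellTiter-Glo luminescence gave cytotoxicity after 18 hours at 37 degrees C. The cells were HepG2 CAGA-GFP in 1% FBS DMEM, stimulated with 500 pg/mL TGF-beta after compound addition. %Activity was normalised to no-cell wells (complete cell-killing) and DMSO (no toxicity), and curves were fitted and classified.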
DT40 TDP1 CPT = DT40-hTDP1 cell growth loss with CPT | chicken DT40 Tdp1-/-;hTDP1 cells + 20 nM CPT, ATP luminescence, 48 h | Potency, µM (doses to about 46.2 µM), without a hit: top-dose activity change, negative = growth inhibition, most hits filed as inhibitors | 12% of 420,000 active | AID 686979; further: potency means the concentration at half of the fitted maximal effect; on the % scale 0 is the no-effect control and ±100 the full control effect; nearly all actives have a fitted effect of over 55% in size
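Chicken DT40 Tdp1-/- cells stably complemented with human TDP1 were seeded at 400 cells/well in medium containing 20 nM camptothecin, exposed to pin-transferred compounds, and grown at 37 °C for at least 48 hr. Viability was read as ATP luminescence.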
IL1B secr inh = inhibitors of inflammasome signaling (IL-1 beta secretion); THP-1 LPS/ATP IL-1B secretion, AlphaLISA, 16 h; active compounds read low; AID 743279; activity change, % at 57.5 µM; 4.7% of 360,000 active; in the data active means activity change below about -50%; inconclusive means mostly about -30% to -49%; further: on the % scale 0 is the no-effect control and ±100 the full control effect
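Secreted IL-1B measured by AlphaLISA bead assay after 16 h compound exposure of THP-1 cells; compounds (final up to 57.5 uM) added 1 h before LPS (250 ng/mL) and ATP (1.25 mM) stimulation; lower signal means less secretion.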
TDP1 inh = TDP1 (human) enzyme inhibition; Q9NUW8; recombinant TDP1, AlphaScreen DNA substrate cleavage; Potency, µM (top dose mostly 130 µM), for the others: at the top dose activity change, negative = inhibition, most hits filed as inhibitors; 0.28% of 350,000 active; further: potency means the concentration at half of the fitted maximal effect; on the % scale 0 is the no-effect control and ±100 the full control effect; nearly all actives have a fitted effect of over 40% in size
Target sequence (Q9NUW8 whole entry, looked up): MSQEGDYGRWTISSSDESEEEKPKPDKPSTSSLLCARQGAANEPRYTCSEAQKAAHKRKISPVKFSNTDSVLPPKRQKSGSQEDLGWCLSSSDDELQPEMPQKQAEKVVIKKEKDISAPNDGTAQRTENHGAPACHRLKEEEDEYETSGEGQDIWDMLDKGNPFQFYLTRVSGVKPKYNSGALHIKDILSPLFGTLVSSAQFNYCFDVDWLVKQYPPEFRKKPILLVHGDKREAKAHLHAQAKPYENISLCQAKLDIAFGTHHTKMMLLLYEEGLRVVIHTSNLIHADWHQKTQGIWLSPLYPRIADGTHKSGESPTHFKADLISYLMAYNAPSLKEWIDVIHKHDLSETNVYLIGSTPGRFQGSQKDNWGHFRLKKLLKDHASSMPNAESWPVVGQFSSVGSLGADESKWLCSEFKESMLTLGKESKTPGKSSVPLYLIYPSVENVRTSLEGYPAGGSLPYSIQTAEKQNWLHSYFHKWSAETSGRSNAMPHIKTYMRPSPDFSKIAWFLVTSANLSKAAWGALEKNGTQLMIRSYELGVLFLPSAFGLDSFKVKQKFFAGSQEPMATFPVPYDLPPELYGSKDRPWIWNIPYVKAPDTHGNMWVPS
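AlphaScreen read-out: signal falls as enzyme removes the 3' tyrosine-FITC from a 5'-biotinylated DNA oligo (15 nM, 5 min, RT). Enzyme was E. coli-made recombinant Tdp1 at 1 nM, exposed to compound for 15 min beforehand; beads 10 ug/ml, 10 min.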
TGFb SMAD3 inh = TGF-b pathway inhibition; HepG2 CAGA-GFP TGF-b/SMAD3 reporter, GFP fluorescence, 18 h; TGF-beta stimulated, 500 pg/mL final; Potency, µM (top dose mostly 46.1 µM), for inactives: at the highest dose activity, negative = inhibition, most hits filed as inhibitors; 1.2% of 410,000 active; further: potency means the concentration at half of the fitted maximal effect; on the % scale 0 is the no-effect control and ±100 the full control effect; nearly all actives have a fitted effect of over 65% in size
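HEPG2 CAGA-GFP reporter cells (1000/well, DMEM with 1% FBS) received compounds, then recombinant TGF-beta at 500 pg/mL final for 18 hours at 37 degrees C. Per-cell GFP summed per well was normalised to unstimulated and stimulated DMSO controls before curve fitting.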
TDP1 cell noCPT = qHTS for Inhibitors of human tyrosyl-DNA phosphodiesterase 1 (TDP1): qHTS in cells in absence of CPT. 15% of 420,000 active. AID 686978, 2013. DT40 Tdp1-/- hTDP1 cells, no CPT, ATP luminescence, 48 h. Potency, µM (series often up to 46.2 µM), inactives show at the highest dose activity change, negative = growth inhibition, most hits filed as inhibitors; further: potency means the concentration at half of the fitted maximal effect; on the % scale 0 is the no-effect control and ±100 the full control effect; nearly all actives have a fitted effect of over 55% in size
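Luminescent ATP content (CellTiter-Glo) served as the growth readout. Knockout chicken DT40 cells expressing human TDP1 were exposed to compounds without camptothecin for a minimum 48 hr at 37 °C.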
Starred values were filed as active, the others as inactive; ? = inconclusive; . = not tested or not shown; ! = repeats disagree; [ ] = remark or other dose. Unless noted, the call rests on the fitted dose curve; in most records, active means well fitted curve in the direction sought with a large enough effect; inconclusive means small, poorly fitted or top-dose-only effect, or another doubt; inactive means no such curve, though single readings can be large; an effect the other way counts as inactive or inconclusive.

SMILES	HepG2 viability	DT40 TDP1 CPT	IL1B secr inh	TDP1 inh	TGFb SMAD3 inh	TDP1 cell noCPT
COc1ccc(OCC(O)Cn2ccnc2C)cc1 (centres undefined)	-10%	-2%	-11	0%	-3%	-26%
CCc1ccc(CN2CCC(n3nccc3NC(=O)C3CCCC3)CC2)cc1	3%	?	-4	6%[56.1 µM]	1%	?
COc1ccccc1N1CCN(C(=O)c2cnn(-c3ccc(F)cc3F)c2C2CCNCC2)CC1	-13%	-28%	.	5%	32%	18µM*
C/C(=C\c1ccc(N)cc1)c1nc2ccccc2[nH]1	-5%	-12%	?	.	-1%	-4%
O=[N+]([O-])c1ccc(NC(=S)NCc2ccc(F)cc2)cc1	-35%	?	-100*	6%	?	15µM*
CCN(C(=O)c1ccc2c(Cl)c3c(nc2c1)CCC3)c1ccc(C)c(C)c1	-109%	21µM*	-81*	0%	?	21µM*
Cc1ccc2nc(-c3ccccc3C)oc(=O)c2c1	-5%	37%	40	-4%	-1%	10%
CC1(C)C(=O)OC(c2cccn2-c2ccc([N+](=O)[O-])cc2)C(C)(C)C1=O (centres undefined)	-25%	15µM*	-9	1%	-3%	23µM*
CCCCn1c(SCC(=O)Nc2nnc(CC)s2)nc2c1c(=O)n(C)c(=O)n2C	-65%	23µM*	1	0%	-10%	12µM*
COc1ccc(N2CC(c3nc(-c4cc(OC)c(OC)c(OC)c4)no3)CC2=O)cc1Cl (centres undefined)	-2%	?	.	8%	6%	16µM*
Cc1ccc(CNC(=O)C2CCN(C(=O)N3CC(C)Oc4ccc(Cl)cc43)CC2)cc1 (centres undefined)	-23%	?	.	9%	?	18µM*
CCOc1ccc(S(=O)(=O)N(CCO)CCO)cc1-c1nc2c(C(C)(C)C)nn(C)c2c(=O)[nH]1	5%	?	?	5%	7%	18µM*
COc1ncnc2c1ncn2CCCN1CCN(c2ncccn2)CC1	0%	-2%	27	.	11%	-29%
CN(CC(=O)Nc1cccc(F)c1)C(=O)c1cccnc1Sc1ccccc1Cl	-59%	?	-4	3%	-18%	-23%
CC(=O)C1=C(O)C(=O)N(c2ccc(S(N)(=O)=O)cc2)C1c1cccc([N+](=O)[O-])c1 (centres undefined)	5%	-20%	31	3%	0%	6%
CCN(CC(=O)Nc1ccc(NC(C)=O)cc1)C(=O)c1ccc(COc2ccc(C(C)(C)C)cc2)cc1	-33%	?	-51*	.	?	23µM*
CCc1ccccc1Nc1nn2c(=O)c3ccc(C(=O)NC(C)C)cc3nc2s1	-3%	-17%	.	0%	18%	-28%
CCOc1ccc(NC(=O)C2C(c3ccccc3)C2(Cl)Cl)cc1 (centres undefined)	-13%	?	-9	1%	?	23µM*
Cc1ccccc1C(=O)Nc1ccc2nc(Nc3cccc(C(F)(F)F)c3)cc(C)c2c1	-20%	21µM*	.	1%	14µM*	18µM*
C/C(=N\Nc1nc(-c2cc(C)ccc2C)cs1)c1cc2c(ccc3ccccc32)oc1=O	-2%	?	12	12%	-14%	16µM*
Oc1ccc(/C=N/Nc2ccnc3cc(Cl)ccc23)c(O)c1	5%	?	?	6%	-11%	?
COc1cc(S(=O)(=O)N2CCOCC2)ccc1NC(=O)COC(=O)c1ccc(Cl)nc1	9%	4%	22	-9%	0%	1%
CCc1ccccc1Nc1nn2c(=O)c3ccc(C(=O)NCc4cccs4)cc3nc2s1	-34%	?	.	.	-20%	21µM*
COc1ccc(CCNC(=O)c2cc3c(=O)n4cccc(C)c4nc3n(Cc3ccco3)c2=N)cc1OC	-12%	?	10	6%	-10%	26µM*
COc1cc(C2Nc3ccccc3C(=O)N2Cc2ccco2)ccc1O (centres undefined)	26%	?	.	4%	9%	?
SMILES	HepG2 viability	DT40 TDP1 CPT	IL1B secr inh	TDP1 inh	TGFb SMAD3 inh	TDP1 cell noCPT
CCn1c(=O)c2ccccc2n2c(SCC(=O)N3CCc4ccccc4C3)nnc12	-16%	?	-15	6%	-23%	-6%
CN1CCN(C(=O)CCN2C(=O)/C(=C\c3ccc(F)cc3)SC2=S)CC1	-44%	18µM*	-99*	5%	?	15µM*
S=C(Nc1ccc(Oc2ccccc2)cc1)NC1CCCCC1	-24%	26µM*	-15	0%	?	?
CCn1cc(CN2CCCC(C(=O)Nc3cccc(-c4cc5ccccc5[nH]4)c3)C2)cn1 (centres undefined)	-26%	4%	-81*	6%	?	?
CNC(=O)c1c(NC(=O)c2cc(=O)c3ccccc3o2)sc2c1CCC2	2%	1%	.	-5%	-3%	0%
CCOCCCNC(=O)NC(C)c1c(-n2cccc2)sc2c1CCN(CC)C2 (centres undefined)	-16%	13µM*	.	4%	?	16µM*
COc1ccccc1Nc1ncnc2c1nc1n2CCCC1	-28%	7.3µM*	.	4%	-11%	8.2µM*
CCOC(=O)C(C)NC(=O)C1CCN(c2ncnc3c2nc2n3CCCCC2)CC1 (centres undefined)	7%	?	.	6%	7%	-27%
N#Cc1ccccc1COC(=O)c1cccc(S(=O)(=O)N2CCCC2)c1	-3%	12%	7	-3%	0%	8%
COc1ccc(NC(=O)COc2nsnc2N2CCCCC2)cc1	-2%	12µM*	-10	2%	3%	18µM*
COc1ccc(CNC(=O)/C=C/[C@H]2O[C@@H](n3ccc(=O)[nH]c3=O)[C@H](O)[C@@H]2O)cc1	2%	5%	29	.	1%	14%
CCCS(=O)(=O)Nc1ccc(N2CCCCC2)c(S(=O)(=O)Nc2ccccc2OC)c1	-22%	?	-6	-7%	?	16µM*
CCc1noc(C)c1C(=O)Nc1nc2ccc(F)cc2s1	-6%	7%	48	-9%	-20%	-16%
CCOC(=O)c1ccc(NS(=O)(=O)c2ccc3c(c2)n(C)c(=O)n3C)cc1	5%	21µM*	-4	-1%	-1%	18µM*
O=C(NCc1ccco1)c1ccc2c(c1)OCCO2	7%	-4%	-11	3%	17%	14%
